# Screening results (PubChem BioAssay)
# This is one part of a sample in which hits are shown more often than they occur.
# PRC2 inh = inhibitors of human EZH2/PRC2 methyltransferase. PRC2 H3K27 methylation, DELFIA TRF, 1 h. Q15910. inhibition, % at 12.5 µM. AID 651548. actives 0.35% (n = 57,000);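 active = mean inhibition of replicates at least 50% and every single replicate also reaching 50%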;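 also: dimethyl H3K27 on biotinylated H3 21-44 peptide detected by antibody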
# A number is an active result; 0 = inactive.
SMILES,PRC2 inh
Cc1ccc(CN(CC(=O)O)S(=O)(=O)c2ccc(Br)cc2)cc1,0
COc1ccc([Si](C)(C)[C@@H]2[C@@H](CC(=O)N3Cc4ccccc4C[C@H]3CO)O[C@]3(C(=O)N(C)c4c(Br)cc(C)cc43)[C@H]2C)cc1,0
O=C(NCCc1nc2ccccc2[nH]1)c1ccc(-c2ccccc2)cc1,0
O=P(CCNCc1cccnc1)(c1ccccc1)c1ccccc1,0
O=S(=O)(Nc1ncccn1)c1ccc(NC(=S)Nc2ccc3c(c2)CCC3)cc1,0
CC(=O)N(C)c1ccc(OCC(O)Cn2c3ccc(Cl)cc3c3cc(Cl)ccc32)cc1 (stereo not drawn),0
CC(C)(C)c1ccccc1NC(=O)c1cccc(Cn2cc(Cl)cn2)c1,0
Cc1ccc(NC(=O)CSc2nc3ccccc3s2)cc1C,55.2
COc1ccc(N(C(=O)C2CCCCC2)S(=O)(=O)c2cc(OC)ccc2OC)cc1,0
CN1C(=O)C2C=CC=CC2N=C1SCc1ccccc1F (stereo not drawn),0
O=C(Nc1ccccc1C(=O)OCc1ccc([N+](=O)[O-])cc1)c1ccco1,0
O=C(CCc1ccc(O)cc1)c1c(O)cc(O)cc1O[C@@H]1O[C@H](CO)[C@@H](O)[C@H](O)[C@H]1O,0
O=C(NO)c1cccc(C(=O)N/N=C/c2ccc(O)c3ccccc23)c1,0
OCCCNc1nc(-c2ccccc2Cl)c2cc(Br)ccc2n1,0
C/C=C1/[C@H](O[C@@H]2O[C@H](CO)[C@@H](O)[C@H](O)[C@H]2O)OC=C(C(=O)OC)[C@H]1CC(=O)OCCc1ccc(OC(=O)C[C@@H]2C(C(=O)OC)=CO[C@@H](O[C@@H]3O[C@H](CO)[C@@H](O)[C@H](O)[C@H]3O)/C2=C/C)cc1,61
C[C@@H]1CC[C@@]23CCC4(C)[C@@](C=CC5[C@@]6(C)CC[C@H](O)C(C)(C)C6CC[C@]54C)(OC2=O)C3[C@H]1C (stereo partly drawn),0
O=C(CSc1nc2ccccc2[nH]1)Nc1ccc(I)cc1,0
CC(=O)c1cccc(NC(=O)C(C)NS(=O)(=O)c2ccc(Cl)cc2)c1 (stereo not drawn),0
C[C@@H]1CC[C@]2(C(=O)OC3OC(CO)C(OC4OC(CO)C(O)C(O)C4O)C(O)C3O)CC[C@]3(C)C(=CCC4[C@@]5(C)CC[C@H](O)[C@](C)(C(=O)O)C5CC[C@]43C)C2[C@]1(C)O (stereo partly drawn),60.5
Cc1nnc(SCc2nc(N)nc(Nc3ccc4ccccc4c3)n2)s1,0
O=C(CCCCCCC(=O)Nc1ccccc1O)N/N=C/c1ccc(N(c2ccccc2)c2ccccc2)cc1,0
O=C(c1cnc2ccccn12)C(F)(F)SCc1c(Cl)cccc1Cl,58.6
CCn1c(SCC(=O)Nc2ccc(F)cc2)nnc1-c1cccc(Cl)c1,0
COc1cccc(-c2nc(SCC(=O)Nc3cccc(C(F)(F)F)c3)[nH]c(=O)c2C#N)c1,68
N#Cc1ccccc1OCCCCSc1ncccn1,0
SMILES,PRC2 inh
Cc1ccc2nc(-c3ccc(NC(=O)[C@@H]4CCCC[C@@H]4C(=O)O)cc3)sc2c1,0
CC(C)=CCc1cc(O[C@@H]2O[C@H](CO)[C@@H](O)[C@H](O)[C@H]2O)cc(CC=C(C)C)c1C(O)C(=O)O (stereo partly drawn),99
Cn1c(SCC(=O)Nc2cc(C(F)(F)F)ccc2Cl)nnc1-c1ccc(Br)cc1,0
CCc1cccc(OCC(=O)Nc2ccccc2C(N)=O)c1,0
COc1cc(CN2CCC(C(=O)NC(C)c3ccc(OC)c(OC)c3)CC2)cc(OC)c1 (stereo not drawn),0
COc1ccc(/C=C/c2cc(O)cc(O[C@@H]3O[C@H](CO)[C@@H](O)[C@H](O)[C@H]3O)c2)cc1,0
CN(CC(=O)Nc1ccccc1-c1ccccc1)S(=O)(=O)c1ccc(Br)cc1,0
C=C(C(=O)O[C@@H]1O[C@H](CO)[C@@H](O)[C@H](O)[C@H]1O)[C@@H]1CC[C@@]2(C)C[C@H](O)C[C@@](C)(O)C2C1 (stereo partly drawn),64
